The record followed here is ChEMBL document CHEMBL1961873, “Compounds: GSK PKIS; Assays: Nanosyn kinase panel” (2012).

In general, inhibition refers to the change of the read-out against control, counted positive when it falls.

Assay [1] addresses Sphingosine kinase 1 (Homo sapiens) (UniProt Q9NYA1). The settings on record: at 1 µM.
Assay [2] has as its target T1, Sphingosine kinase 2 (Homo sapiens) (UniProt Q9NRA0).
T1 sequence (whole entry): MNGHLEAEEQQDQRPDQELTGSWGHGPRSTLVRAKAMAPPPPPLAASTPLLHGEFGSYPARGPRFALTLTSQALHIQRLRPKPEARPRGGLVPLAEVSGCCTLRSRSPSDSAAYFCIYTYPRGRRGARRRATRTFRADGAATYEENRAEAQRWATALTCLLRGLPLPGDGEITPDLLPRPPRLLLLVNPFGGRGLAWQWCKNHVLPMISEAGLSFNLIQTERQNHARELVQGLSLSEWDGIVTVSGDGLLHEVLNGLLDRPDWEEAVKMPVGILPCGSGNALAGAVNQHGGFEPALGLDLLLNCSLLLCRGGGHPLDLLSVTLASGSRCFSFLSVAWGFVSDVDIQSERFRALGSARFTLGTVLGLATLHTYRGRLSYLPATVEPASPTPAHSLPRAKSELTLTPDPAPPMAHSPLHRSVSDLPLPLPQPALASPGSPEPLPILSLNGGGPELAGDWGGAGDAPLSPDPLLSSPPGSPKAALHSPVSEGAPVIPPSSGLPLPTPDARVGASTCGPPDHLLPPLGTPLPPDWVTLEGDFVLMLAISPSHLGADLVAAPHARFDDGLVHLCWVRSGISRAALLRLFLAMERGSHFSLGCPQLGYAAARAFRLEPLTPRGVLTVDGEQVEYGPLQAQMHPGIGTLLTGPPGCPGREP
The settings on record: at 0.1 µM.

Assay [3] deals with T1, Sphingosine kinase 2 (Homo sapiens). The settings on record: at 1 µM.
Assay [4] concerns the target Casein kinase II subunit alpha (Homo sapiens) (UniProt P68400). Conditions: at 0.1 µM.
Assay [5] has the same target. Conditions: at 1 µM.
The target of assay [6] is T2, Inhibitor of nuclear factor kappa-B kinase subunit alpha (Homo sapiens) (UniProt O15111).
T2 sequence (whole entry): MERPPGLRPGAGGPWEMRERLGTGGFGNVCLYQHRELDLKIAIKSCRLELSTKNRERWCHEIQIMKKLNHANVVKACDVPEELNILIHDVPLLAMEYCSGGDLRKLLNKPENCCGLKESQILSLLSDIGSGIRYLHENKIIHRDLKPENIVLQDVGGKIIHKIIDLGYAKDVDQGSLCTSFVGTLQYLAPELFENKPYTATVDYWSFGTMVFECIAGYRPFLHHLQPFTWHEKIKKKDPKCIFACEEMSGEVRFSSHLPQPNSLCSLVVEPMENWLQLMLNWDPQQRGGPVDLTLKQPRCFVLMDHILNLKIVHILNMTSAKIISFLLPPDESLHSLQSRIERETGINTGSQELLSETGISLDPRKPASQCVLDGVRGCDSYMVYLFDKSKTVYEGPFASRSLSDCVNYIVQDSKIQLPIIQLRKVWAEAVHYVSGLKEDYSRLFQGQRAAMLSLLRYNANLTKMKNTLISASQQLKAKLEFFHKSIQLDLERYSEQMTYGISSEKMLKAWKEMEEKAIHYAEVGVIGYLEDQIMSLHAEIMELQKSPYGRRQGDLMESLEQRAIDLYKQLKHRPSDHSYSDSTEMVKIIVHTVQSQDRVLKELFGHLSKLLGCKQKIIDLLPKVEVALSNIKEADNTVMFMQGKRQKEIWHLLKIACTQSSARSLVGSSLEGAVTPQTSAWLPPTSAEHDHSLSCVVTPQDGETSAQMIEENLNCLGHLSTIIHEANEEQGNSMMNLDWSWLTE
Conditions: at 0.1 µM.

For assay [7], the target named is T2, Inhibitor of nuclear factor kappa-B kinase subunit alpha (Homo sapiens). Conditions: at 1 µM.
The target of assay [8] is T3, Inhibitor of nuclear factor kappa-B kinase subunit beta (Homo sapiens) (UniProt O14920).
T3 sequence (whole entry): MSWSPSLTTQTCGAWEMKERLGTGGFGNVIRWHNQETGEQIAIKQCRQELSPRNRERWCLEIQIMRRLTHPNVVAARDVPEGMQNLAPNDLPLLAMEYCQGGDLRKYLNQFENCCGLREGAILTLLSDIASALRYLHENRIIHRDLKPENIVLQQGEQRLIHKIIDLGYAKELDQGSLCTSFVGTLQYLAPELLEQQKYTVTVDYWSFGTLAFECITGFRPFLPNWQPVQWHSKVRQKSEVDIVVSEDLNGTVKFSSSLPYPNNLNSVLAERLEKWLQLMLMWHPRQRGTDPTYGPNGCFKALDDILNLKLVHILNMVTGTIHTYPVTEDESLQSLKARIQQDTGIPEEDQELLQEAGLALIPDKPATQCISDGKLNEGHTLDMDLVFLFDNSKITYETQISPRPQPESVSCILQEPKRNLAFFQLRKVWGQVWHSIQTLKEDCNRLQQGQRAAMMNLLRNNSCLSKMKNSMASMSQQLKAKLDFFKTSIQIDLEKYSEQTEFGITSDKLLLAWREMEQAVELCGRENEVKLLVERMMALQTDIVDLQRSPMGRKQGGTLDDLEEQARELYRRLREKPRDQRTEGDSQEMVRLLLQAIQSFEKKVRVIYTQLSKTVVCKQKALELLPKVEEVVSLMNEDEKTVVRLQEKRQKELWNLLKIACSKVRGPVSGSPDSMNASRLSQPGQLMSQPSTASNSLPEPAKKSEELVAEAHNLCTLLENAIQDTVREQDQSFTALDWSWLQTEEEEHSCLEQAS
The settings on record: at 0.1 µM.

The target in assay [9] is T3, Inhibitor of nuclear factor kappa-B kinase subunit beta (Homo sapiens). Conditions: at 1 µM.
The target of assay [10] is T4, Inhibitor of nuclear factor kappa-B kinase subunit epsilon (Homo sapiens) (UniProt Q14164).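 Also: mean inhibition of IKKε reported, from the GSK PKIS dataset.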
T4 sequence (whole entry): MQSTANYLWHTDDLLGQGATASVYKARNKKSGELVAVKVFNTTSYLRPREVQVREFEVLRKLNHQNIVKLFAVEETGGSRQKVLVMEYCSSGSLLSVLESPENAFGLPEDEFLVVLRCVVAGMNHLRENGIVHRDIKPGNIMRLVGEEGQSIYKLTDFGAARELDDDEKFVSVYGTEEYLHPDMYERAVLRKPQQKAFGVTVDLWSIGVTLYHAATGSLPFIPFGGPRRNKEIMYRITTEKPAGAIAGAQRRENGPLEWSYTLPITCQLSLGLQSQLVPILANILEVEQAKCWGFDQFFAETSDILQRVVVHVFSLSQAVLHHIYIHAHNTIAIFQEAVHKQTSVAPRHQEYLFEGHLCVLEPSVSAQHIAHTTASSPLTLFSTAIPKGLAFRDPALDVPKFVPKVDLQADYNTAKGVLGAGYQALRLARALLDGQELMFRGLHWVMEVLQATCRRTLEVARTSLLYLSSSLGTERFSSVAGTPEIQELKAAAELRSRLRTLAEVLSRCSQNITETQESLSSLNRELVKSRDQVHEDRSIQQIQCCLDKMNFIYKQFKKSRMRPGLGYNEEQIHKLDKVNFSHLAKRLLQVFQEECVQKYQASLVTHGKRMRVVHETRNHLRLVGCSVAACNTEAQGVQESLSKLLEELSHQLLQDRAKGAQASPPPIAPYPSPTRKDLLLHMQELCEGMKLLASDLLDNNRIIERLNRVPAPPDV
Conditions: at 0.1 µM.

Casein kinase II subunit alpha (Homo sapiens), sequence (P68400 whole entry, looked up): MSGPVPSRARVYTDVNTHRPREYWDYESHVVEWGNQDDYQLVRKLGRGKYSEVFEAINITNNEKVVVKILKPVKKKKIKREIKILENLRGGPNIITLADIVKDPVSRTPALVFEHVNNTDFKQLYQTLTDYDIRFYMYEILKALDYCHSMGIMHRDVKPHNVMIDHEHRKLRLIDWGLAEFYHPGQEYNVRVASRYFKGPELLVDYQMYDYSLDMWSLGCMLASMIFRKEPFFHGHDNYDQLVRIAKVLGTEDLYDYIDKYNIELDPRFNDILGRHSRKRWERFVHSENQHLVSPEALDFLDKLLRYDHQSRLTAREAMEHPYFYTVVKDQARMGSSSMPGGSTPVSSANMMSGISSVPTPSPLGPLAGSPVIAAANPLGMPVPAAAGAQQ
Sphingosine kinase 1 (Homo sapiens), sequence (Q9NYA1 whole entry): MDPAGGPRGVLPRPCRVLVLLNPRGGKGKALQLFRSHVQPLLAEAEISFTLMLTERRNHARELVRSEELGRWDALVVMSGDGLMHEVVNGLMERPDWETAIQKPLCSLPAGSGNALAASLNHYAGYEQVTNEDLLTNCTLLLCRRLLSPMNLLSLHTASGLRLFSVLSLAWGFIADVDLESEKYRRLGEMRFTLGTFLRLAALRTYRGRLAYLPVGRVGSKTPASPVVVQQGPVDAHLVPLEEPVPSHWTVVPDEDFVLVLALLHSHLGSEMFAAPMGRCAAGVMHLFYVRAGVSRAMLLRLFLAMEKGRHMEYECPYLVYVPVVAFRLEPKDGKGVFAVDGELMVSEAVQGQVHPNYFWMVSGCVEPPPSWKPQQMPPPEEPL

For `COC(=O)c1sc(-n2cnc3cc(OC)c(OC)cc32)cc1OCc1ccccc1C(F)(F)F`, the inhibition is 1.91% in assay [1]; 0.14% in assay [2]; -2.19% in [3]; 0.66% in assay [4]; -0.18% in assay [5]; 3.9% in [6]. The inhibition came out at 5.32% in assay [7], 5.59% in assay [8], 4.11% in assay [9] and 3.88% in assay [10].
`COC(=O)Nc1nc2ccc(S(=O)(=O)c3ccc(NC(=O)Nc4cc(C(F)(F)F)ccc4F)cc3)cc2[nH]1`: the inhibition in assay [1] is -2.79%; in [2], -0.31%; in assay [3] it was 0.98%; in assay [4], -0.42%; in [5], -2.21%; in assay [6], 6.4%. In addition, the inhibition in assay [7] is 2.23%; in assay [8] it was 5.3%; in assay [9], 7.84%; in [10] it was 2.8%.
Take `COc1ccc(-c2cc(-c3c[nH]nc3-c3ccccn3)ccn2)cc1`: the inhibition in [1] is 0.76%; in [2], -1.45%; in assay [3], -1.01%; in assay [4], 5.84%; in assay [5] it was 8.65%; in assay [6] it was -3.06%. Further, the inhibition in assay [7] came to 10.5%; in [8] it was 7.11%; in assay [9] it was 8.08%; in assay [10] it was 7.81%.
In the case of `NS(=O)(=O)c1ccc(Nc2ncc(-c3ccccc3)o2)cc1`, the inhibition in assay [1] was 0%; in [2], -1.43%; in [3] it was -1.09%; in assay [4] it was 3.56%; in [5], 10.3%; in [6], 6.23%. Further, the inhibition in assay [7] came out at 15.3%; in assay [8], 3.35%; in assay [9] it was 11.7%; in assay [10], 4.43%.
As to `CCc1nn2ncccc2c1-c1ccnc(NC2CC2)n1`, the inhibition in [1] worked out at 0.9%; in assay [2], 0%; in [3], 0.3%; in [4], 1.46%; in [5], 4.59%; in assay [6], 3.61%. For the same compound, the inhibition was found to be 6.96% in [7], 4.78% in assay [8], 3.76% in [9] and 4.47% in assay [10].
As to `COc1cc(/C=N/Nc2ncnc3[nH]ncc23)ccc1O`, the inhibition was -2.47% in [1]; 0.06% in assay [2]; 0.42% in assay [3]; 8.38% in [4]; 34.8% in assay [5]; 14.9% in assay [6]. Besides, the inhibition in [7] was 62%; in assay [8], 5.05%; in assay [9], 13.6%; in assay [10], 0.87%.
For `COc1cccc(-c2c[nH]c3c(N/N=C/c4ccncc4)ncnc23)c1`, the inhibition is 0.2% in [1]; 1.73% in assay [2]; -1% in [3]; 8.8% in [4]; 43.7% in [5]; 9.76% in assay [6]. The inhibition came to 9.01% in assay [7], 2.82% in assay [8], 1.73% in assay [9] and 2.96% in assay [10].
As for `COc1ccc(-c2oc3ncnc(N)c3c2-c2ccc(NC(=O)Nc3cc(C(F)(F)F)ccc3F)cc2)cc1`, the inhibition in assay [1] was -0.9%; in [2], 0.08%; in assay [3], 0.05%; in assay [4], 6.63%; in assay [5], 16.7%; in [6], 1.18%. Moreover, the inhibition stood at 2.5% in [7], 7.03% in assay [8], 5.27% in assay [9] and 8.13% in assay [10].
